Our source for the z-score and composite z-score values is PubChem BioAssay.

Experiment [1] in a line: E. coli DRC41 culture turbidity changes, primary screen, E. coli filamentation inducer project, strain DRC41, OD650, 48 h (AID 1152).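 Further: E. coli MC1000 strain DRC41 lacking acrAB efflux pump and sulA.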 To be noted: E. coli DRC41 (acrAB sulA), higher = more signal, called active from +8 up or from −8 down.
Experiment [2] in a line: small-molecule binders of probe aLefty1, primary screen, biochemical, small-molecule microarray, 635/667 nm fluorescence (AID 1153).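 Further: score merges spot fluorescence with signal-to-noise ratio from the scanned slide images.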 As to conditions: higher = more signal.
Experiment [3] can be described thus: PSAC antagonists in infected red cells, primary screen, cell-based, P. falciparum Indochina, OD700, 1 h (AID 1154). To be noted: P. falciparum Indochina infected RBC osmotic lysis, higher = more signal, called active from +8 up or from −8 down.
Experiment [4] can be described thus: PSAC antagonists in infected red cells, primary screen, cell-based, P. falciparum Indochina, OD700, 2 h (AID 1155).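 Further: lysis reports solute entry through the parasite surface anion channel PSAC; channel blockers reduce lysis of infected cells.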 As to conditions: P. falciparum Indochina infected erythrocytes, osmotic lysis OD700; higher = more signal, called active from +8 up or from −8 down.
Experiment [5] can be described thus: osmotic lysis modulators in infected erythrocytes, primary screen, PSAC antagonist project, cell-based, P. falciparum Indochina, OD700, 3 h (AID 1156). To be noted: higher = more signal, called active from +8 up or from −8 down.
The nature of experiment [6]: PSAC antagonists in infected red cells, primary screen, cell-based, P. falciparum Indochina, OD700, 18 h (AID 1157). To be noted: P. falciparum Indochina infected erythrocytes, osmotic lysis OD700, 18 h; higher = more signal, called active from +8 up or from −8 down.
Experiment [7] in a line: modulators of S6 phosphorylation in cells, primary screen, cell-based, A549, cytoblot, luminescence, serum-stimulated (AID 1158).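 Further: serum-stimulated A549 lung adenocarcinoma cells; signal is phosphorylated S6 detected by cytoblot immunostaining with HRP secondary.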 To be noted: A549 phospho-S6 cytoblot, 5 h, higher = more signal.
Experiment [8] concerns the target NADPH oxidase 2 (Homo sapiens) (UniProt P04839). Kind of experiment: NOX2-dependent H2O2 signal modulators, primary screen, NOX inhibitor project, cell-based, HEK293-NOX2, PMA-stimulated, Amplex Red fluorescence (AID 1159). Further: test concentration not given here. As to conditions: 45 min, higher = more signal, called active from +8 up or from −8 down.
Experiment [9] has as its target NADPH oxidase 4 (Homo sapiens) (UniProt Q9NPH5). Kind of experiment: NOX4-dependent H2O2 signal modulators, primary screen, NOX inhibitor project, cell-based, HEK293-NOX4, tetracycline-induced, Amplex Red fluorescence (AID 1160). As to conditions: 45 min, higher = more signal, called active from +8 up or from −8 down.
Experiment [10] addresses NADPH oxidase 5 (Homo sapiens) (UniProt Q96PH1). Kind of experiment: NOX5-dependent H2O2 signal modulators, primary screen, NOX inhibitor project, cell-based, HEK293-NOX5, Amplex Red fluorescence (AID 1161). As to conditions: HEK293-NOX5, ionomycin, 45 min, higher = more signal.
Experiment [11] is described as follows: A549 cell viability effects, profiling panel, calcein-AM fluorescence, 48 h, basal (AID 1162). Further: test concentration not given here. To be noted: higher = more signal.
The nature of experiment [12]: adipocyte viability effects, profiling panel, cell-based, 3T3-L1 adipocytes, calcein-AM fluorescence, 48 h, basal (AID 1163). Further: test concentration not given here. To be noted: 3T3-L1 adipocytes viability, higher = more signal.
A short description of experiment [13]: HepG2 cell viability effects, profiling panel, calcein-AM fluorescence, 48 h, basal (AID 1164). Further: test concentration not given here. To be noted: higher = more signal.
Experiment [14] is described as follows: MM1S cell viability effects, profiling panel, calcein-AM fluorescence, 48 h, basal (AID 1165).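 Further: viability of MM1S multiple myeloma cells under basal unstimulated conditions; test concentration not given here.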 To be noted: higher = more signal.
The nature of experiment [15]: basal RPMI8226 viability, no added stimulus, profiling panel, cell-based, calcein-AM fluorescence, 48 h, PK04 Diversity Set (AID 1166).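 Further: cells grown under basal conditions without added stimulus; test concentration not given here.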 As to conditions: RPMI8226 myeloma viability, higher = more signal.
Experiment [16] can be described thus: basal HepG2 mitochondrial membrane potential changes, profiling panel, cell-based, JC-1 fluorescence, 24 h, 100 nL compound (AID 1167). Further: test concentration not given here. To be noted: higher = more signal.
Experiment [17] in a line: basal 3T3-L1 adipocyte mitochondrial potential changes, profiling panel, cell-based, JC-1 fluorescence, 3T3-L1 adipocytes, 24 h, 100 nL compound (AID 1168). Further: test concentration not given here. To be noted: JC-1 mitochondrial fluorescence, higher = more signal, called active from +8 up or from −8 down.
Experiment [18] in a line: basal RPMI8226 mitochondrial membrane potential changes, profiling panel, cell-based, JC-1 fluorescence, 24 h, 100 nL compound (AID 1169). Further: test concentration not given here. As to conditions: RPMI8226 myeloma, JC-1 mitochondrial potential fluorescence, higher = more signal.
Experiment [19] can be described thus: basal MM1S mitochondrial membrane potential changes, profiling panel, cell-based, JC-1 fluorescence, 24 h, 100 nL compound (AID 1170). Further: test concentration not given here. As to conditions: higher = more signal.
Experiment [20] in a line: A549 lung cancer cell viability effects, profiling panel, resazurin fluorescence, 24 h, PK04 Diversity Set (AID 1171). Further: test concentration not given here. As to conditions: higher = more signal, called active from +8 up or from −8 down. In general terms: The colour change of resazurin is a common sign of viable cells or microbes.

Calls of active or inactive are those of the source.

NADPH oxidase 5 (Homo sapiens), sequence (Q96PH1 whole entry, looked up): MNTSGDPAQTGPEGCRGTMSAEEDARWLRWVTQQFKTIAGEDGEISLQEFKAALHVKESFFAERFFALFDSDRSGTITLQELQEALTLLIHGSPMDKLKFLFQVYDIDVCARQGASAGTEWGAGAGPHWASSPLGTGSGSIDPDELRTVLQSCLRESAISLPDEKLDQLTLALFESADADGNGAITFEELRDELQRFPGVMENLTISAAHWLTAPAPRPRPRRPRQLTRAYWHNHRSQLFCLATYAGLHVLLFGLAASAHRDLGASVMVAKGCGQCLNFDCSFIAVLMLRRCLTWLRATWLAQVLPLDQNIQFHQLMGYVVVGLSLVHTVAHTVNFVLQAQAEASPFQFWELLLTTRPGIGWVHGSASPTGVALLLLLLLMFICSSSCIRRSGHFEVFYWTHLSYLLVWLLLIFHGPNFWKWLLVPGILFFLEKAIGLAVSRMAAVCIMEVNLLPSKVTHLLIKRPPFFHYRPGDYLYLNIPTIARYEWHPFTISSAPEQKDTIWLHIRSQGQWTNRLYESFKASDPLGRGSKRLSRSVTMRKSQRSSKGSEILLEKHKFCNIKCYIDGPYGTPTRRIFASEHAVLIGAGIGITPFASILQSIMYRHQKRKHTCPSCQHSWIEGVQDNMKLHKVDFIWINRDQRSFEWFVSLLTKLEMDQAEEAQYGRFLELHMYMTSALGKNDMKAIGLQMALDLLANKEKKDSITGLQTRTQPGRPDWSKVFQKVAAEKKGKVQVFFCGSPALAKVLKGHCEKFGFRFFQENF
NADPH oxidase 2 (Homo sapiens), sequence (P04839 whole entry, looked up): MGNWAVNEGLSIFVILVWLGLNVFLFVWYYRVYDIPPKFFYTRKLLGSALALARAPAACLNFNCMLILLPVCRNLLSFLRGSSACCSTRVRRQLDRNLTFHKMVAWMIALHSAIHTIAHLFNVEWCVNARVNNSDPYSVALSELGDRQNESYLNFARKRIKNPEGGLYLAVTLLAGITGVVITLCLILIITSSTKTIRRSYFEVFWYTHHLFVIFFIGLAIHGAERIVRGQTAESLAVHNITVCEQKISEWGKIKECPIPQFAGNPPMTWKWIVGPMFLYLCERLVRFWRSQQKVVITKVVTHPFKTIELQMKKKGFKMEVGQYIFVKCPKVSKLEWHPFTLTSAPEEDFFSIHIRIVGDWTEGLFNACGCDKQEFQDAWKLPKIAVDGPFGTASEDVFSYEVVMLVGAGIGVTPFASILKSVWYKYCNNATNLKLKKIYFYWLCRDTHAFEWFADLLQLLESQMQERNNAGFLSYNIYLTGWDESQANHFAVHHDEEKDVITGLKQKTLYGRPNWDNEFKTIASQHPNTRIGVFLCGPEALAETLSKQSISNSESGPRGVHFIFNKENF
NADPH oxidase 4 (Homo sapiens), sequence (Q9NPH5 whole entry, looked up): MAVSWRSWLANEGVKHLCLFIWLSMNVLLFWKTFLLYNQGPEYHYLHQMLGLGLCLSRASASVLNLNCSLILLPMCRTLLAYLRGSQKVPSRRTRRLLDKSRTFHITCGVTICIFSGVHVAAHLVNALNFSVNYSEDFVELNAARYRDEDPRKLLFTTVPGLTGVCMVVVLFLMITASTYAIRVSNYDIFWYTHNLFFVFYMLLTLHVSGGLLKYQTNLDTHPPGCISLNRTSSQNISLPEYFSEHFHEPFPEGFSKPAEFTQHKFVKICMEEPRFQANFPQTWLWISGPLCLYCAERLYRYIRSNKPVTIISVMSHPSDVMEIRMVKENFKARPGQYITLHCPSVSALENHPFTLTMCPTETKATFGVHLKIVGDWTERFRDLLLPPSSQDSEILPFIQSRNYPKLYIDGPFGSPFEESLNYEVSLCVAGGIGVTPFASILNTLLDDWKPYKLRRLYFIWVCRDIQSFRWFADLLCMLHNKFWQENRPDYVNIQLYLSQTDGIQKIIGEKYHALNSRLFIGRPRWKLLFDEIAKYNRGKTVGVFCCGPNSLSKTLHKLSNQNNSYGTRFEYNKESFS

Consider `COC(=O)[C@]1(Cc2ccccc2CN=[N+]=[N-])N=C(c2ccc(OCCCO)cc2)O[C@@H]1c1ccccc1`, for which the z-score in experiment [1] is -0.453 (inactive); in experiment [3], 27.8 (active); in experiment [4], 26.4 (active); in experiment [5], -0.232 (inactive); in [6], 6.71 (inactive); in experiment [7], 0.008. The z-score in experiment [8] is -2.2 (inactive); in experiment [9], -1.59 (inactive); in experiment [10] it was -2.6; in experiment [11], -3.05; in experiment [12], 0.371; in [13], -4.37. For the same compound, the z-score in experiment [14] is -3.58; in experiment [15], -3.96; in experiment [16] it was -1.05; in experiment [17], 0.199 (inactive); in experiment [18], -1.05; in [19], -2.7. In experiment [20], the z-score was -2.91 (inactive). In experiment [2], this compound returned a composite z-score of 0.14.
As to `C=CCNC(=O)[C@H]1[C@@H]2C(=O)O[C@@H](c3ccccc3)[C@@H](c3ccccc3)N2[C@@H](c2ccc(OCCO)cc2)[C@]12C(=O)N(C(=O)OCCOC)c1ccc(C#CC3=CCCCC3)cc12`, the z-score in [1] was 1.1 (inactive); in experiment [3], 2.13 (inactive); in [4], 1.76 (inactive); in experiment [5], 0.178 (inactive); in experiment [6], 0.948 (inactive); in experiment [7] it was 0.632. The z-score in [8] was 1.99 (inactive); in [9], 0.421 (inactive); in [10], 2.48; in experiment [11] it was -0.906; in experiment [12], 0.968; in experiment [13] it was -0.546. In addition, the z-score was -1.96 in [14]; -2.49 in [15]; -0.609 in experiment [16]; 2.06 (inactive) in experiment [17]; -0.753 in experiment [18]; -1.05 in [19]. For the same compound, the z-score in experiment [20] was 0.248 (inactive). The same compound showed a composite z-score in experiment [2] of 0.213.
For the compound `COC(=O)C(CC#Cc1ccc2c(c1)[C@]1(C(=O)N2)[C@H](C(=O)N2CCc3cc(OC)c(OC)cc3C2)[C@H]2C(=O)O[C@H](c3ccccc3)[C@H](c3ccccc3)N2[C@@H]1c1ccc(OCCO)cc1)C(=O)OC`, the z-score in experiment [1] was 0.408 (inactive); in experiment [3], 6.17 (inactive); in experiment [4], 2.37 (inactive); in experiment [5], 1.15 (inactive); in experiment [6], 1.28 (inactive); in experiment [7] it was 0.237. Besides, the z-score in [8] was 1.26 (inactive); in experiment [9] it was 0.487 (inactive); in [10], 1.32; in experiment [11] it was 0.968; in experiment [12] it was -0.204; in [13], 1.63. Also, the z-score in experiment [14] was 0.783; in experiment [15], 0.678; in experiment [16] it was -2.03; in experiment [17], 0.375 (inactive); in experiment [18], -0.678; in experiment [19], -1.49. Moreover, the z-score in experiment [20] was 0.21 (inactive). Further, the composite z-score in [2] was 0.546.
On to `O=C1c2ccccc2C(=O)C2CC([C@H]3Oc4ccccc4S(=O)(=O)N4CCC[C@@H]34)=CCC12` (stereo not given in full), for which the z-score in experiment [1] is 1.03 (inactive); in experiment [3] it was 8 (inactive); in [4], 1.12 (inactive); in experiment [5], -0.0247 (inactive); in experiment [6], 0.696 (inactive); in experiment [7], 0.127. In addition, the z-score is 0.5 (inactive) in experiment [8]; -3.1 (inactive) in experiment [9]; -0.779 in [10]; 0.242 in [11]; 0.703 in experiment [12]; 1.13 in experiment [13]. Moreover, the z-score in [14] is -2.53; in [15], -0.0759; in experiment [16] it was 0.786; in [17] it was 0.0775 (inactive); in experiment [18], -0.667; in [19] it was -0.852. Also, the z-score in experiment [20] is 0.178 (inactive). The same compound gave a composite z-score in experiment [2] of -0.196.
